This is a sample that favours compounds with a hit; in the whole collection about 4.3% have one here.
PfHsp40 rescue: rescue of yeast from PfHsp40 toxicity, primary screen, S. cerevisiae, ATP luminescence; S. cerevisiae expressing PfHsp40, growth rescue; growth rescue, % at 12.5 µM; hit rate 0.68% among 340,000; AID 504582, 2011; in the data active = growth rescue above about 28%, passing the limit was not always enough; inconclusive = no clear call, values can overlap the other calls;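 also: yeast W303a lacking pdr1 and pdr3 grown in galactose medium; growth measured after three days at 30 °C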
Anthrax LF prot: Bacillus anthracis LF protease inhibitors, primary screen, biochemical, multiplex microsphere, MLPCN library | inhibition, % at 10 µM | multiplex microsphere protease cleavage assay | Lethal factor (Bacillus anthracis), P15917 | AID 588501, 2011 | hit rate 0.12% among 360,000; also: plate controls were buffer without enzyme for full effect and enzyme alone for no effect
BoNT-F LC inh: BoNT/F light chain protease inhibitors, primary screen, biochemical, flow cytometry, MLPCN library; Botulinum neurotoxin type F light chain protease (Clostridium botulinum); Multiplex microsphere protease cleavage assay; inhibition, % at 10 µM; hit rate 0.22% among 360,000; AID 588497, 2011; in the data active = inhibition above about 35%, passing the limit was not always enough; inconclusive = no clear call, values can overlap the other calls; also: plate controls were buffer without enzyme for full effect and enzyme alone for no effect
Autofluor counter: counter-screen for toxin protease inhibitors: compound fluorescence; fluorescence intensity (concentration not given with the values); hit rate 3.1% among 360,000; compound autofluorescence counterscreen, microsphere flow cytometry; active compounds read high; in the data active = fluorescence intensity above about 16000; inconclusive = no clear call, values can overlap the other calls
MazEF act: activators of E. coli MazEF toxin-antitoxin RNase, primary screen, biochemical, fluorescence, uHTS; Endoribonuclease toxin MazF (Escherichia coli (strain K12)), P0AE70; FAM/BHQ RNA-DNA oligo cleavage fluorescence, 5 h; activation, % at 20 µM; hit rate 0.32% among 350,000; in the data active = activation above about 50%
Target sequence (P0AE70 whole entry, looked up): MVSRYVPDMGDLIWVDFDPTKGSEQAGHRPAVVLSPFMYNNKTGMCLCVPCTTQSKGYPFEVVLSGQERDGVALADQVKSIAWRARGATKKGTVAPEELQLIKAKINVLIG
BoNT-A LC inh2: BoNT/A light chain protease inhibitors, primary screen, biochemical, flow cytometry, MLPCN library | inhibition, % at 10 µM | Botulinum neurotoxin type A light chain protease (Clostridium botulinum A str. ATCC 3502) | AID 588499, 2011 | hit rate 0.17% among 360,000 | multiplex microsphere protease substrate cleavage; also: plate controls were buffer without enzyme for full effect and enzyme alone for no effect
* marks the source's active call; other numbers are inactive results; ? = inconclusive; . = no result shown. Rule as the data show it, unless noted: active = inhibition above about 30%; inconclusive = no clear call, values can overlap the other calls; inactive = below that.

SMILES	PfHsp40 rescue	Anthrax LF prot	BoNT-F LC inh	Autofluor counter	MazEF act	BoNT-A LC inh2
CCc1ccc(NC(=O)CN(c2cccc(C)c2)S(C)(=O)=O)cc1	2	-2	-4	23603*	0	-1
N#C/C(=C\c1cn(Cc2ccc(C#N)cc2)c2ccccc12)C(=O)NCc1cccs1	0	-3	-2	2432	55*	-1
Cc1cc(C)c2c(CN3CCN(CCO)CC3)cc(=O)oc2c1	1	0	-1	23234*	1	0
CC(=O)Nc1ccc(NC(=O)c2ccco2)cc1	-1	0	5	22348*	5	3
O=C(c1ccc2c(=O)n3c(nc2c1)CCCCC3)N1CCN(c2ccc([N+](=O)[O-])cc2)CC1	2	-6	5	5222	10	1
COc1ccc(N2CCN(C(=O)c3ccc(Br)cc3)CC2)c([N+](=O)[O-])c1	0	-2	-5	4905	-1	-1
C=CCn1c(C)cc(C(=O)COC(=O)/C=C/c2cccc(OC)c2)c1C	3	6	-2	4753	5	-1
O=c1oc2cc(O)ccc2cc1-c1ccccc1	0	0	7	4792	4	2
Cc1cc(OCCCC(=O)NCCc2ccccn2)ccc1Cl	-1	-2	5	3979	60*	1
O=C(CC(=O)c1c(F)cccc1Cl)c1ccccc1O	112*	-10	20	3615	-5	0
O=C(NCc1ccccc1)c1ccccc1OCC(=O)N1CCCCC1	0	-2	-2	22260*	4	-1
COC(=O)c1ccccc1NC(=O)CSc1nnc(-c2cccnc2)n1C	0	2	?	3253	3	0
Cc1cc(C)c2c(=O)[nH]c(SCC(=O)N3CCCCC3)nc2n1	1	-2	7	21909*	7	2
O/N=C(\c1ccc(Cl)cc1Cl)c1ncc(C(F)(F)F)cc1Cl	380*	-2	1	3038	-9	0
CC(C)CC(=O)N1CCC(O)(CS(=O)(=O)Cc2ccccc2Cl)CC1	0	-2	-7	21027*	0	?
COC(=O)CN1C(=O)C2(OCCCO2)c2ccccc21	1	2	-2	11925	5	0
O=C(Cn1c2[n+](c3ccc(C(F)(F)F)cc31)CCCCC2)Nc1ccccc1	-1	-1	0	2958	1	1
O=C(NCCOc1nc(N2CCOCC2)nc(N2CCOCC2)n1)Nc1ccc(Cl)cc1	1	-4	0	11489	-2	-1
Cc1c(CCO)c(=O)n2c([nH]c3ccccc32)c1C#N	0	-5	-17	3774	3	-3
CCCNC(=O)Nc1cc(C)on1	0	-3	-11	3480	4	1
CCOC(=O)c1cnc(-n2nc(C)cc2C)nc1N1CC(C)OC(C)C1 (stereo unspecified)	-1	-2	1	21874*	-1	3
CCNC(=O)c1cc2c(c(-c3cccc(-c4ccccc4F)c3)n1)[C@H](CCO)N(C(=O)CC)C2	.	11	-8	6115	.	0
CCCCN1C(=O)C(=O)N(CC(=O)c2ccc3c(c2)OCO3)C1=O	0	-9	-1	4264	1	1
Oc1cccc(/C=C/c2ccc3cccc(O)c3n2)c1	1	-2	?	3926	9	-4
O=[N+]([O-])c1ccc(C2=NN(CCO)C(=Nc3ccc(OC(F)(F)F)cc3)SC2)cc1	53*	2	?	4730	-10	?
SMILES	PfHsp40 rescue	Anthrax LF prot	BoNT-F LC inh	Autofluor counter	MazEF act	BoNT-A LC inh2
CCn1c(SCC(=O)Nc2nc(C)cs2)nnc1C(NC(=O)c1ccccc1Cl)C(C)C (stereo unspecified)	0	-2	-6	2432	2	-1
COc1ccc(/C=C\C(=O)NCc2ccc3c(c2)cc(C)n3C)cc1OC	0	-63	-98	2367	-5	62*
COc1ccc(S(=O)(=O)Nc2cc(C(=O)NCCC(C)C)ccc2N2CCOCC2)cc1	-2	0	-3	23444*	-9	-1
O=C(NCc1ccccn1)Nc1cccc([N+](=O)[O-])c1	-2	2	7	5244	-8	0
CC(C)(C)NC(=O)C(c1ccncc1)N(Cc1ccc(F)cc1)C(=O)c1ccc(-c2ccccc2)[nH]1 (stereo unspecified)	66*	-7	2	3060	-2	1
CCOC(=O)c1ccccc1NC(=O)c1ccc(Cl)c(S(=O)(=O)N2CCOCC2)c1	0	-9	1	21650*	-8	?
CC(C)(C)Nc1nc(SCc2ccccc2)nc(N2CCOCC2)n1	1	-5	-7	23358*	-10	?
COc1cccc(Oc2coc3cc(OC(=O)N4CCOCC4)ccc3c2=O)c1	0	-1	-6	2179	14	0
Cn1c(=O)c2c(nc(N3CCCCC3)n2CCSc2nc3ccccc3s2)n(C)c1=O	0	0	-4	16274*	-8	0
CCCC1=C(C(=O)OCC)C(c2cccs2)n2ncnc2N1 (stereo unspecified)	1	0	2	5734	0	0
O=C(NCCCN1CCOCC1)C1COc2ccccc2O1 (stereo unspecified)	-1	-2	-5	16494*	3	-1
CC(C)(C)NC(=O)CN(C(=O)Cn1nnc(-c2ccccc2F)n1)c1cccc2c1CCCC2	1	-1	-2	17013*	-2	-1
Cc1ccc(-c2noc(CN(C(=O)Cc3ccccc3)C(C)C)n2)cc1	6	1	5	19931*	-9	?
COc1cccc(N2CCN(c3nc(-c4ccccc4C)cc(=O)[nH]3)CC2)c1	108*	-9	0	3188	-6	-1
Cc1ccc(S(=O)(=O)Nc2nc(C)c(NC(=O)Nc3ccc(Cl)cc3Cl)s2)cc1	3	-3	-3	3312	-11	-1
CC(C)[C@H](NC(=O)c1ccccc1)C(=O)OCC(=O)c1ccc2c(c1)NC(=O)CO2	0	-1	0	23418*	-10	-1
CCOc1ccc(OCC)c(S(=O)(=O)n2ccnc2C)c1	0	5	33	2706	-7	4
O=C(CSc1nnnn1-c1ccccc1)c1cc2ccccc2oc1=O	2	4	-28	4399	0	-1
